Of roughly 21,000 targets only a part is listed; those with the largest changes were picked by preference.

The target in this assay is HPRT1_P00492_66_EMGGHHIVALCVLK (UniProt P00492). Briefly: probe-labelled cysteine peptide fold change vs DMSO (competition) (log2 fold change); higher = less target engagement (more negative = stronger competition). Conditions: THP-1, incubation time: 4 h.
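Also: competitive chemoproteomic profiling in live THP-1 cells with an iodoacetamide desthiobiotin (IA-DTB) probe, comparing probe-labelled peptide intensities in compound-treated cells against DMSO-treated controls.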

UniProt P00492, sequence (P00492 whole entry, looked up): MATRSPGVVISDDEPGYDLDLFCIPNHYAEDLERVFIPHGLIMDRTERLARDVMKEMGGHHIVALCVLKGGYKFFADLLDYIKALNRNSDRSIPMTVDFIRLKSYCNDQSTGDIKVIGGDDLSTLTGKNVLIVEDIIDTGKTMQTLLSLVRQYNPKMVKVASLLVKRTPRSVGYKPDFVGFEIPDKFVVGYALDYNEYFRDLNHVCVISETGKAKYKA

As for `CC1Cc2ccccc2N1C(=O)C1CCCN(C(=O)CCl)C1` (mixture of isomers) [TRIM25 ligand 11 (diastereomer mixture)], the “probe-labelled cysteine peptide fold change” value reads like this: (10 µM) -0.135; (50 µM) 0.123.

Values taken from the supplement of paper PMC12067093, “Discovery and optimisation of a covalent ligand for TRIM25 and its application to targeted protein ubiquitination” (Chemical Science, 2025).
